Experimental findings from PubChem BioAssay AID602392 (National Center for Advancing Translational Sciences (NCATS), 2012) are described below.

“And” between values parts separate entries of the source, which are not always exact repeats. Equal values may be shown once. The source made the active and inactive calls. Calls come from the whole dose curve.

This assay addresses 4'-phosphopantetheinyl transferase Sfp (Bacillus subtilis (strain 168)) (UniProt P39135). The assay is described as follows: qHTS Assay for Inhibitors of Bacillus subtilis Sfp phosphopantetheinyl transferase (PPTase): Label Free Assay for SAR. The note with it: purified Sfp with carrier protein, gel densitometry, 30 min. The text has this:
The covalent attachment of a phosphopantetheinyl (4'-PP) arm to a variety of synthases and other proteins is a key posttranslational protein modification. The 4'-PP is installed on the proteins post-translationally from coenzyme A (CoA) on a conserved serine residue by action of phosphopantetheinyl transferase (PPTase) enzymes. Phosphopantetheinylation is essential for synthase activity, and removal of the PPTase gene precludes natural product synthesis in microorganisms, or in the case of fatty acid biosynthesis, renders the organism unviable. PPTase enzymes belong to a distinct structural superfamily. Within bacteria, these enzymes are grouped into two classes based upon primary structure, the AcpS-Type and Sfp-Type PPTases.
Sfp-type PPTases, corresponding to an activator of surfactin production in Bacillus subtilis, are responsible for modifying type I polyketide and nonribosomal peptide synthases of prokaryotes. Sfp-type PPTases are responsible for the activation of a variety of pathogen-associated virulence factors. Among these compounds are toxins such as mycolactone from Mycobacterium ulcerans, siderophores such as vibriobactin from Vibrio cholerae or mycobactin from Mycobacterium tuberculosis, as well as the mycolic acids which form the waxy cell wall of Mycobacteria. The biosyntheses of these natural products are considered attractive targets for drug design.
In search of small molecule Sfp-PPTase inhibitors, a fluorescence quenching assay was developed for detection of Bacillus subtilis Sfp-PPTase enzymatic activity in a miniaturized high-throughput format. The consensus ybbr acceptor peptide […] was N-terminally labeled with Black Hole Quencher-2 (BHQ-2) and used in combination with rhodamine-labeled coenzyme A as a co-substrate.
This project seeks to identify inhibitors of Sfp phosphopantetheinyl transferase. The primary and secondary screens both utilized a rhodamine-modified CoA substrate. This experiment sought to confirm compound activity in a biochemical assay using the natural nucleotide substrate in conjunction with a whole-protein acceptor. We employed polyacrylamide gel electrophoresis in the presence of modest urea concentrations to achieve a conformationally sensitive separation of the apo- and holo- states of the acyl carrier protein (ACP) from E. coli [Rock, 1981, Cronan 1982]. Under conditions of limiting Sfp concentrations, quantitative determinations of enzyme activity can be made from images of the gels after treatment with an appropriately sensitive protein stain.
NIH Chemical Genomics Center [NCGC]
NIH Molecular Libraries Probe Centers Network [MLPCN]
Assay Submitter (PI): Michale Burkart, University of California, San Diego
Preparation of apo-ACP substrate.
A derivative of the AcpP locus from E. coli K12 containing a C-terminal fusion to a hexahistidine tag is expressed and purified from E.coli BL21(DE3) following standard procedures, (27) providing a mixture of the apo- and holo- forms of ACP in a ratio 3:2; as judged by UREA-PAGE. The resulting mixture (10 mg/ml) is reduced overnight in PBS buffer containing 10 mM DTT, and excess reducing agent removed by passage over a PD6 desalting column (Bio-Rad Laboratories, Hercules, CA). The sample is immediately pooled with an equal volume of activated thiol sepharose 4B (cat #17-0640-01, GE Healthcare, Piscataway, NJ) prepared according to the manufacturers recommendations; and the slurry agitated gently overnight at 4 deg C. The slurry was decanted into a disposable chromatography column and washed with 3 volumes of PBS. The filtrate and washes were pooled, concentrated, and the process iterated once to provide a solution of ACP that was >98% apo-form as judged by conformationally sensitive UREA-PAGE.
Label-free gel assay for phosphopantetheinylation.
Test compound (0.5 ul) dissolved in DMSO was added to 1.33 X enzyme solution (15 ul) containing 66 nM Sfp, 66 mM HEPES*Na pH 7.6, 13.3 mM MgCl2, 0.0133% NP40, and 1.33 mg/ml BSA. […]
In general terms: In qHTS, concentration-response curves come from the screen itself.
Consider `C(=C1\Nn2c(COc3ccccc3)nnc2S1)/c1ccccc1`, for which the Potency is 27.8 µM (active). Still for that read-out and setting: under `O=C(Nc1nnc(COc2ccc(Cl)cc2)s1)c1cccs1` stands 250 µM (active). For `CC(C)(C)Cc1nnc(NC(=O)CSc2ccccc2)s1`, the result was inactive. The same measure, in the same setting: to `CCc1c(C)sc(NC(=O)C2CCCCC2C(=O)O)c1C(N)=O` (configuration not stated) belongs “inactive”.

Regarding `CN(C)c1ccc(C(=S)N2CCN(Cc3ccccc3)CC2)cc1`, the Potency is 27.8 µM (active). Regarding `COc1ccc(N2CCN(C(=S)Nc3cc(C)ccn3)CC2)cc1`, the Potency is 83.3 µM (active). Turning to `S=C(Nc1ccccn1)c1ccccn1`, the outcome was inactive. Consider `O=C(Nc1nnc(COc2ccc(Cl)cc2)s1)c1ccco1`, for which the Potency was 9.26 µM (active).

Turning to `Cc1ccnc(NC(=S)N2CCN(c3cccc(C(F)(F)F)c3)CC2)c1`, the Potency was 83.3 µM (active) and 3.09 µM (active). In the case of `Cc1ccnc(NC(=S)N2CCN(c3ccc(Br)cc3)CC2)c1`, the Potency was 83.3 µM (active).

Take `CCOC(=O)c1c(-c2ccc(C)o2)csc1NC(=O)CSc1nnnn1-c1ccccc1`: the Potency is 27.8 µM (active).

Turning to `CCOC(=O)c1cc(-c2ccccc2)sc1NC(=O)c1ccc(OC)cc1`, the compound was called inactive.
